Screening data deposited in PubChem BioAssay by several laboratories.
NR2F2 inh: blocks human COUP-TFII nuclear receptor. P24468. HEK293T NGFI-A luciferase reporter, luminescence. inhibition, % at 8.6 µM. 0.7% of 370,000 active. AID 686940;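 active means inhibition above a per-plate cutoff, mean inhibition of test wells between control levels plus 3 SD, cut at about 38% in these data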;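 further: cells cotransfected with COUP-TFII expression vector driving the NGFI-A reporter; 0% = median of COUP-TF2 test wells and 100% = reporter-only cells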
HIV Env fusion: inhibitors of HIV Env-mediated cell fusion. 1.1% of 360,000 active. HeLa-JRFL Env/CEM21 cell fusion, luciferase. inhibition, % at 12.3 µM;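 active means mean replicate inhibition score of at least 50 and every replicate individually at or above 50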;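 further: 0% = plate neutral controls and 100% = maraviroc near 300 nM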
Gli-Sufu antag: antagonists of Gli-Sufu signaling; Sufu-KO-LIGHT fibroblasts, Gli luciferase reporter luminescence; inhibition, % at 5 µM; 0.74% of 340,000 active; AID 588413;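 active means inhibition above about 55%, limit read from the data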;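 further: 0% = DMSO-treated cells and 100% = wells with medium but no cells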
GalR3 antag: human GalR3 antagonism; O60755; HEK293 GalR3-CNG cAMP membrane potential fluorescence; galR3 body fused to GalR1 C-terminus; inhibition, % at 3 µM; 0.44% of 360,000 active;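 active means inhibition above the screen-wide average plus 3 SD, cut at about 13% in these data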;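 further: forskolin and galanin both at EC90 stimulate the cells; cAMP rise reported by CNG channel membrane potential dye signal; 0% = forskolin plus galanin with DMSO and 100% = forskolin alone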
Target sequence (O60755 1-299 limits assumed): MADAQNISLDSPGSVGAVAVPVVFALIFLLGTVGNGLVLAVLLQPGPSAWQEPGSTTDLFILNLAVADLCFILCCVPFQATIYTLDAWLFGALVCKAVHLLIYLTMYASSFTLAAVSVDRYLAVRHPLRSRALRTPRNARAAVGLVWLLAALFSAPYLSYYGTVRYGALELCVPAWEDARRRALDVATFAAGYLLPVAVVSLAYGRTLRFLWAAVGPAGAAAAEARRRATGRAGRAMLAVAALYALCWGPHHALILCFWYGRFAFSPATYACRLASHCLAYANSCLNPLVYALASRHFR
aDG glyco up: increases alpha dystroglycan glycosylation; Pro5-aDG cells, alpha-DG glycosylation AlphaScreen (IIH6); 0% Pro5, 100% B10-LARGE cell signal; AID 624168; 0.22% of 360,000 active; activation, % at 10 µM;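 active means activation of at least 8% versus controls, or a plate z-score of at least 8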;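 further: Pro5 are CHO cells carrying HIG-tagged alpha-DG that lacks glycosylation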
Gli antag conf: confirmation of Gli-SUFU pathway antagonists; shares compounds with Gli-Sufu antag; Sufu-KO-LIGHT cells, Gli luciferase reporter, luminescence; inhibition, % at 5 µM; 40% of 2,500 active;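 active means mean inhibition at 5 µM reaching about 45%, limit read from the data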;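 further: plate controls were DMSO-treated cells for no effect and wells lacking cells for full effect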
SufuKO cytotox: cytotoxicity counter-screen for Gli-SUFU antagonists; AID 651994; cytotoxicity, % at 5 µM; Sufu-KO-LIGHT cells cytotoxicity, ATP luminescence; 32% of 2,500 active; shares compounds with Gli-Sufu antag;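 active means mean cytotoxicity at 5 µM above about 25%, limit read from the data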;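 further: cells exposed to compound overnight for roughly 16 to 18 hours; plate controls were DMSO wells with cells for no effect and medium without cells for full effect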
Wnt3a cs: counter-screen for Gli-SUFU antagonists: Wnt3a reporter inhibition; 20% of 2,500 active; Wnt-LIGHT cells, Wnt3a-driven luciferase reporter, luminescence; AID 651995; shares compounds with Gli-Sufu antag; inhibition, % at 6.25 µM;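 active means mean inhibition above about 25%, limit read from the data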
aDG conf: confirmation of alpha dystroglycan glycosylation activators. shares compounds with aDG glyco up. Pro5-aDG cells, alpha-DG glycosylation, IIH6 AlphaLISA; scaled to LARGE-overexpressing B10 cells as 100%. activation, % at 10 µM (by protocol). 17% of 600 active;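 active means activation of at least 7% in one or more replicates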;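 further: cells exposed to compound for two days before detection; 0% = DMSO-treated Pro5 cells and 100% = DMSO-treated B10-LARGE cells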
GalR3 conf: GalR3 (human) antagonism, confirmation; inhibition, % at 3 µM; HEK293 GalR3 CNG cAMP biosensor, membrane potential fluorescence; galR3 fused to GalR1 carboxy tail; challenged with forskolin and galanin at EC90; shares compounds with GalR3 antag; 59% of 1,600 active;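 active means inhibition above the primary screen's cutoff, the mean inhibition of all screened compounds plus 3 SD, cut at about 13% in these data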;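 further: 0% = forskolin plus galanin and 100% = forskolin alone with DMSO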
HEK-CNG parental: counter-screen for GalR3 antagonists: nonspecific agonists in parental HEK-CNG cells; shares compounds with GalR3 antag; HEK293-CNG parental cells, cAMP membrane potential fluorescence; normalised: DMSO wells 0%, forskolin wells 100%; activation, % at 3 µM; 10% of 1,600 active; in the data active means activation above about 1.3%
Numbers without * were called inactive; [ ] = dose if it differs, or a comment. In the library only some 2.1% were active in any assay of this set; here they are far more common.

`C[C@H](CO)N1C[C@H](C)[C@@H](CN(C)Cc2ccc(C(=O)O)cc2)Oc2ccc(NC(=O)CCN3CCOCC3)cc2CC1=O` gave HIV Env fusion 14[16.7 µM].
`C=CCn1c(SCC(=O)NCc2ccco2)nc2sc3c(c2c1=O)CCCC3` gave NR2F2 inh -11, Gli-Sufu antag -4, GalR3 antag 2 and aDG glyco up 0.
For CN1C(=O)c2cc(NC(=O)C3CCCCC3)ccc2OC[C@@H]2O[C@@H](CC(=O)NCCc3ccncc3)CC[C@@H]21 the results were HIV Env fusion 2[16.7 µM].
For CN(C)S(=O)(=O)c1cccc(-c2nn(-c3ccccc3)cc2/C=C(/C#N)C(=O)NCc2ccco2)c1 the results were NR2F2 inh -5, HIV Env fusion -9, Gli-Sufu antag 83*, GalR3 antag -8, aDG glyco up 0, Gli antag conf 30, SufuKO cytotox 8 and Wnt3a cs 14.
For COc1ccccc1N(C)S(=O)(=O)c1ccc(C(=O)Nc2ccc(N3CCOCC3)cc2)cc1 the results were NR2F2 inh 13, HIV Env fusion 20, Gli-Sufu antag 14, GalR3 antag -1 and aDG glyco up 0.
For CN1N=C(N)c2cn(C3OC(COP(=O)(O)O)C(O)C3O)c3ncnc1c23 (configuration not stated) the results were NR2F2 inh -17, HIV Env fusion -4, Gli-Sufu antag 89*, GalR3 antag -6, aDG glyco up 82*, Gli antag conf 86*, SufuKO cytotox 63*, Wnt3a cs 71* and aDG conf 23*.
Screening Cc1cc(C)cc(OCC(O)CN2CCN(Cc3ccc4c(c3)OCO4)CC2)c1 (configuration not stated) returned NR2F2 inh 26, HIV Env fusion 8, Gli-Sufu antag 64*, GalR3 antag -5, aDG glyco up 1, Gli antag conf 27, SufuKO cytotox 10 and Wnt3a cs -50.
`CCOC(=O)C1=CN(Cc2ccco2)S(=O)(=O)N(CC)C1c1cccc(OC)c1` (configuration not stated) gave NR2F2 inh 9, HIV Env fusion -9, Gli-Sufu antag 52, GalR3 antag -5, aDG glyco up 0, Gli antag conf 10, SufuKO cytotox 22 and Wnt3a cs -16.
Screening CCCC#Cc1ccc2c(c1)O[C@H](CN(C)C(=O)Nc1ccccc1F)[C@@H](C)CN([C@@H](C)CO)S2(=O)=O returned HIV Env fusion -30[16.7 µM].
For COc1ccc(OC)c(C(=O)c2coc3ccc(O)c(CN(C)C)c23)c1 the results were NR2F2 inh 20, HIV Env fusion -1, Gli-Sufu antag 9, GalR3 antag -2 and aDG glyco up 0.
COc1cc(C(=O)NC2CCN(C)CC2)ccc1Nc1ncc2c(n1)N(C1CCCCC1)CCC(=O)N2C was read as NR2F2 inh -111, HIV Env fusion -61, Gli-Sufu antag 82*, GalR3 antag 19*, aDG glyco up 0, Gli antag conf 79*, SufuKO cytotox 19, Wnt3a cs -70, GalR3 conf 13* and HEK-CNG parental 0.
For COCCNC(=S)NCc1ccc2[nH]c3c(c2c1)CCCC3 the results were NR2F2 inh -28, HIV Env fusion 2, Gli-Sufu antag 92*, GalR3 antag 0, aDG glyco up 0, Gli antag conf 12, SufuKO cytotox 26* and Wnt3a cs -8.
C=CCN1C(=O)/C(=C\c2ccc(Cl)cc2)N=C1SCC(=O)NCCC was read as NR2F2 inh 14, Gli-Sufu antag 56*, GalR3 antag 1, aDG glyco up 0, Gli antag conf 17, SufuKO cytotox 20 and Wnt3a cs 10.
`CC1CC(=O)N(c2ccc(C(C)C)cc2)C(=O)C1` gave NR2F2 inh 1, HIV Env fusion 4, Gli-Sufu antag 54, GalR3 antag -6, aDG glyco up 0, Gli antag conf 21, SufuKO cytotox 16 and Wnt3a cs -17.
`CCOc1ccc(S(=O)(=O)N(C)c2ccc(OCC(=O)NCc3cccnc3)cc2)cc1` gave NR2F2 inh -1, HIV Env fusion 3, Gli-Sufu antag -13, GalR3 antag -2 and aDG glyco up -1.
For CCCCc1ccc(NC(=O)C(=O)NCCN2CCN(Cc3ccc([N+](=O)[O-])cc3)CC2)cc1 the results were NR2F2 inh 10, HIV Env fusion 8, Gli-Sufu antag 56*, GalR3 antag -6, aDG glyco up 6.6*, Gli antag conf 43, SufuKO cytotox 19, Wnt3a cs 6 and aDG conf 0.
CC1CN(C(=O)Nc2cccc(C(F)(F)F)c2)CC(C)O1 (configuration not stated) was read as NR2F2 inh -3, HIV Env fusion 4, Gli-Sufu antag 3, aDG glyco up 0, GalR3 conf 3 and HEK-CNG parental 0.
Screening CCOc1ccc(S(=O)(=O)N(C)c2ccc(OCC(=O)NCc3ccco3)cc2)cc1 returned NR2F2 inh -2, Gli-Sufu antag 95*, GalR3 antag 0, aDG glyco up 0, Gli antag conf 10, SufuKO cytotox 3 and Wnt3a cs -30.
O=C(c1ccc(CSc2nc3ccncc3[nH]2)cc1)N1CCCCCC1 was read as NR2F2 inh -15, HIV Env fusion 17, Gli-Sufu antag -43, GalR3 antag 0 and aDG glyco up 0.
`COC(=O)c1ccc(CN2CCCC(C(=O)Nc3cccc(-n4cccn4)c3)C2)cc1` (configuration not stated) gave NR2F2 inh 17, HIV Env fusion -1, Gli-Sufu antag 53, GalR3 antag -4, aDG glyco up 0, Gli antag conf 15, SufuKO cytotox 20 and Wnt3a cs 4.
For CCc1ccc(C(CNC(=O)c2ccc3c(=O)n(-c4ccccc4F)c(=S)[nH]c3c2)N(C)C)cc1 (configuration not stated) the results were NR2F2 inh 21, HIV Env fusion 8, Gli-Sufu antag 59*, GalR3 antag -7, aDG glyco up 10*, Gli antag conf 29, SufuKO cytotox 5, Wnt3a cs 1 and aDG conf 6.9*.
